About 7,900 targets were measured; listed, in parts, are those with a hit and a random draw of the rest. About 0.6% of all pairs of compound and target were hits. Unmarked numbers belong to inactive results.
Assays:
Assay in all cases: log2 fold change, soluble protein after heating vs DMSO (PISA); higher = thermal stabilisation; K562 cells, 10 uM, 30 min; active = over 0.2 and 3.5 SD of the protein, either way, in both replicates (recomputed)
[1] = compound: CS(=O)(=O)c1ccc(-c2cnc(N)c(C(=O)Nc3ccccc3)n2)cc1
Procedure, shortened: (§1)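 Soluble protein was defined as the supernatant after 21,000xg for 90 min. It came from K562 cells at 2×10^6 cells/mL given 10 μM compound for 30 min, heated in aliquots for 3 min across 48°C-58°C, pooled, and extracted in PBS with 0.5% NP-40 at 4°C, and was quantified by TMTpro 16plex LC-MS/MS with equalised channel sums. Thermal stability against control samples, from duplicates, is reported as log2 fold change.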

crizotinib = compound: C[C@@H](Oc1cc(-c2cnn(C3CCNCC3)c2)cnc1N)c1c(Cl)ccc(F)c1Cl [crizotinib]
Procedure, shortened: as §1

[2] = compound: C[C@@H]1COCCN1C2=NC(=NC(=C2)C3(CC3)S(=O)(=O)C)C4=C5C=CNC5=CC=C4
Procedure, shortened: as §1

[3] = compound: C[C@H](C1=CC=C(C=C1)C(=O)NC2=C3C=CNC3=NC=C2)N
Procedure, shortened: as §1

duvelisib = compound: C[C@H](Nc1ncnc2nc[nH]c12)c1cc2cccc(Cl)c2c(=O)n1-c1ccccc1 [duvelisib]
Procedure, shortened: as §1

gandotinib = compound: Cc1cc(Nc2cc(CN3CCOCC3)c3nc(C)c(Cc4ccc(Cl)cc4F)n3n2)n[nH]1 [gandotinib]
Procedure, shortened: as §1

tozasertib = compound: Cc1cc(Nc2cc(N3CCN(C)CC3)nc(Sc3ccc(NC(=O)C4CC4)cc3)n2)n[nH]1 [tozasertib]
Procedure, shortened: as §1

[4] = compound: Cc1cc(SCc2sc(-c3ccc(C(F)(F)F)cc3)nc2C)ccc1OCC(=O)O
Procedure, shortened: as §1

doramapimod = compound: Cc1ccc(-n2nc(C(C)(C)C)cc2NC(=O)Nc2ccc(OCCN3CCOCC3)c3ccccc23)cc1 [doramapimod]
Procedure, shortened: as §1

ispinesib = compound: Cc1ccc(C(=O)N(CCCN)[C@@H](c2nc3cc(Cl)ccc3c(=O)n2Cc2ccccc2)C(C)C)cc1 [ispinesib]
Procedure, shortened: as §1

Chain of UniProt Q13901 (Q13901 whole entry, looked up): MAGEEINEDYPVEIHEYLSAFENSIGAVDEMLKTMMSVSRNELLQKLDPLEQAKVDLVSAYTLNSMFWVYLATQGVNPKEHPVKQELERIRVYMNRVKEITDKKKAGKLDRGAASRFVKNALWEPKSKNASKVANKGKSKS
Chain of UniProt Q9UKF6 (Q9UKF6 whole entry, looked up): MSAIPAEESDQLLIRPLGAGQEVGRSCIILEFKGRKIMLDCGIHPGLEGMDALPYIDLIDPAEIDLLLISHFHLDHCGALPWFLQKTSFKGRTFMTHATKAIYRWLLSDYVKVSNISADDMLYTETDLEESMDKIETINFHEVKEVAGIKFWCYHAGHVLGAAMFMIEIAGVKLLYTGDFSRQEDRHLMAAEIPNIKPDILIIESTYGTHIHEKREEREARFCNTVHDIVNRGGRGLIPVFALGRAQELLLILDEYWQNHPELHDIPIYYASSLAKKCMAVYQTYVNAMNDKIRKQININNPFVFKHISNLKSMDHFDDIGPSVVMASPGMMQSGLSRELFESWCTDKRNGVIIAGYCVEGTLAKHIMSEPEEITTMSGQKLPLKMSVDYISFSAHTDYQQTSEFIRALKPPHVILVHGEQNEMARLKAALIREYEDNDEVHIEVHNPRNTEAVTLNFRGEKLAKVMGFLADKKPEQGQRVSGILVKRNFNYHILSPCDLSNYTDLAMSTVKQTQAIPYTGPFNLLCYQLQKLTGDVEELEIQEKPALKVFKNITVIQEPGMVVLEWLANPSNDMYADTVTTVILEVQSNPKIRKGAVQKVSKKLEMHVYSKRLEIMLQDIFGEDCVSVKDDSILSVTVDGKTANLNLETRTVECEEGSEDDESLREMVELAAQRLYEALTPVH
Chain of UniProt P08174 (P08174 whole entry, looked up): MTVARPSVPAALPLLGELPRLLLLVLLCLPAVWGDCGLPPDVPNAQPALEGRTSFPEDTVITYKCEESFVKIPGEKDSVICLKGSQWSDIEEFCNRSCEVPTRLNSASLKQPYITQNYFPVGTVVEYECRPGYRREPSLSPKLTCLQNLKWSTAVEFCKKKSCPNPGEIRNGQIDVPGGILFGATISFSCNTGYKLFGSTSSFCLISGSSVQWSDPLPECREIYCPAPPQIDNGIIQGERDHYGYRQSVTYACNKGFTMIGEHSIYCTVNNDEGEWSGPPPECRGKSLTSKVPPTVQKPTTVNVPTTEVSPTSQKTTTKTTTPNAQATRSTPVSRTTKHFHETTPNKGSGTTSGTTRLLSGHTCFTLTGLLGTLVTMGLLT
Chain of UniProt Q96CF2 (Q96CF2 whole entry, looked up): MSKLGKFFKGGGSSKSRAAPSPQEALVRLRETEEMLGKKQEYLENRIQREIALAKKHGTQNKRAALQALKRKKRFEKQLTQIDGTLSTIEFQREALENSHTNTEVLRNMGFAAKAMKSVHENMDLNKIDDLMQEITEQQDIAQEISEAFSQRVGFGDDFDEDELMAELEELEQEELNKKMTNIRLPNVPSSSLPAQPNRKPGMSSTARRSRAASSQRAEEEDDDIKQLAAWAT
Chain of UniProt Q7L3B6 (Q7L3B6 whole entry, looked up): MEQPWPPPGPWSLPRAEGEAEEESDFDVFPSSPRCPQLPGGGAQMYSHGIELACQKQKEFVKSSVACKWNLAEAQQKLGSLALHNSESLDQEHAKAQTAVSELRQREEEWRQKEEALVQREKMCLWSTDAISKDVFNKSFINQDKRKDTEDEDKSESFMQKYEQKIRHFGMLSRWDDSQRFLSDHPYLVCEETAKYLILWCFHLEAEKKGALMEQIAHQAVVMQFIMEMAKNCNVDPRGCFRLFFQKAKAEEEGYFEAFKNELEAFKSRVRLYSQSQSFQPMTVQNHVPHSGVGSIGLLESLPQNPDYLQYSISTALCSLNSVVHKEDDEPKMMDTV
Chain of UniProt P35790 (P35790 whole entry, looked up): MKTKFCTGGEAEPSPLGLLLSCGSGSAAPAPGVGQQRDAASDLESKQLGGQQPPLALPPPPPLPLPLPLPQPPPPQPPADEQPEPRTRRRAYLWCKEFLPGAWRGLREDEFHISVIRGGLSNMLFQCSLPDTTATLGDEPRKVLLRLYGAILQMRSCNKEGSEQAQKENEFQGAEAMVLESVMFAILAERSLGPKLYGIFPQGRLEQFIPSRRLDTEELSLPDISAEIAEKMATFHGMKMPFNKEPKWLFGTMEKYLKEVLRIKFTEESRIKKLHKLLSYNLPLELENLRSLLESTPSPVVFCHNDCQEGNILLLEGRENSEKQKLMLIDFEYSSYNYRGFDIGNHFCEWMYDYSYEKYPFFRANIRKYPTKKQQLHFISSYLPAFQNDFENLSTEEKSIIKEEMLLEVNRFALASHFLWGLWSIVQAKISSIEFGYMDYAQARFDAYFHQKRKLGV
Chain of UniProt P15954 (P15954 whole entry, looked up): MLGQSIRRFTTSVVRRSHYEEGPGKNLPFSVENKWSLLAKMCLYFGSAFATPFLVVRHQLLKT
Chain of UniProt Q99807 (Q99807 whole entry, looked up): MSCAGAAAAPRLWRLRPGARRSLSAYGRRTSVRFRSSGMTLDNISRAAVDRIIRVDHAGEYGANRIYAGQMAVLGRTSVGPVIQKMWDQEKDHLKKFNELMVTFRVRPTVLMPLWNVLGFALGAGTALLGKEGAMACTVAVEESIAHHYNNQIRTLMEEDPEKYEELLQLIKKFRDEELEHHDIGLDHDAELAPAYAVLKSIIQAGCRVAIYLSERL
Chain of UniProt Q9BSQ5 (Q9BSQ5 whole entry, looked up): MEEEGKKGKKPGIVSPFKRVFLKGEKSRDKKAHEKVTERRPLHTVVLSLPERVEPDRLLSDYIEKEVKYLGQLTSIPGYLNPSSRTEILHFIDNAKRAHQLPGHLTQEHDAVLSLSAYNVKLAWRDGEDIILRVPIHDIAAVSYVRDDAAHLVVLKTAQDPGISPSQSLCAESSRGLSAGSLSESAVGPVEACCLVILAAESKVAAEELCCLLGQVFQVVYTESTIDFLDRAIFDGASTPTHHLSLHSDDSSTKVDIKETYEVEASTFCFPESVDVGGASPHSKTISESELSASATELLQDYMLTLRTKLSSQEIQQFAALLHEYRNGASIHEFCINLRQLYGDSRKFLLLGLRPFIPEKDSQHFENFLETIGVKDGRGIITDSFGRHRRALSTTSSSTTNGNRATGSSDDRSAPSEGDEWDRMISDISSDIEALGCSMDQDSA
Chain of UniProt Q9UIV1 (Q9UIV1 whole entry, looked up): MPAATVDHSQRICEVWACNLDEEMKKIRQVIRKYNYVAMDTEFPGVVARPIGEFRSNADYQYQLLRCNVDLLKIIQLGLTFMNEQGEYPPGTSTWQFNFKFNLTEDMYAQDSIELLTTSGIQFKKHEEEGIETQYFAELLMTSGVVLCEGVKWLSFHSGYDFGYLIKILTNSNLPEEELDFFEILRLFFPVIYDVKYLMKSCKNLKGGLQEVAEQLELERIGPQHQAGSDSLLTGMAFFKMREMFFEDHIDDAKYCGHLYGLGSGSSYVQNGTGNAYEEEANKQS
Chain of UniProt O76031 (O76031 whole entry, looked up): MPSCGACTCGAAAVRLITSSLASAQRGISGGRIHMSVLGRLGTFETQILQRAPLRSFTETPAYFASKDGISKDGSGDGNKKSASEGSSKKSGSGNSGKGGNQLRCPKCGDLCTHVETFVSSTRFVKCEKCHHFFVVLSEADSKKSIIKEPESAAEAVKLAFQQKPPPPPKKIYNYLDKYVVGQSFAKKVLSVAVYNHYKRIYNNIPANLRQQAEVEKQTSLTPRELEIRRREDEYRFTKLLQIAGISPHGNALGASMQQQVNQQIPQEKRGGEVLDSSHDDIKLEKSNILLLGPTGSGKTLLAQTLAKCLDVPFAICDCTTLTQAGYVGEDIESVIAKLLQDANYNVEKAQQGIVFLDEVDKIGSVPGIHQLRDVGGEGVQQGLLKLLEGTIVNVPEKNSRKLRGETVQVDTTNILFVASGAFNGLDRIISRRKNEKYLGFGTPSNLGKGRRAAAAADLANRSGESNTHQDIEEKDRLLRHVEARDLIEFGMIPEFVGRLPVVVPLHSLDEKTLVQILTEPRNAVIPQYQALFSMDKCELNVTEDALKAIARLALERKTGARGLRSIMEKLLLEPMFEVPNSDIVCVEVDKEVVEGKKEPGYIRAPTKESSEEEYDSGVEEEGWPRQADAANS
Chain of UniProt Q8WUX2 (Q8WUX2 whole entry, looked up): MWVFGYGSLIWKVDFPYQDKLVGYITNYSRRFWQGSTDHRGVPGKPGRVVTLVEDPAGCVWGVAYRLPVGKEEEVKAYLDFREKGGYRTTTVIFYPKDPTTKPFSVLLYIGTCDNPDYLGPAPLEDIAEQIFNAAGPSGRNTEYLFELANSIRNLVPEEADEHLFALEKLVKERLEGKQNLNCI
Chain of UniProt Q7Z4R8 (Q7Z4R8 whole entry, looked up): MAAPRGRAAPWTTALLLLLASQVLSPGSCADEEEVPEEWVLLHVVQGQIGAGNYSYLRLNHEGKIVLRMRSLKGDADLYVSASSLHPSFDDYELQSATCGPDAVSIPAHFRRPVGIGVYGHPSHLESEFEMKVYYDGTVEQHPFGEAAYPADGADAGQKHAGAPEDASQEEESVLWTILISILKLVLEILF
Chain of UniProt Q96KA5 (Q96KA5 whole entry, looked up): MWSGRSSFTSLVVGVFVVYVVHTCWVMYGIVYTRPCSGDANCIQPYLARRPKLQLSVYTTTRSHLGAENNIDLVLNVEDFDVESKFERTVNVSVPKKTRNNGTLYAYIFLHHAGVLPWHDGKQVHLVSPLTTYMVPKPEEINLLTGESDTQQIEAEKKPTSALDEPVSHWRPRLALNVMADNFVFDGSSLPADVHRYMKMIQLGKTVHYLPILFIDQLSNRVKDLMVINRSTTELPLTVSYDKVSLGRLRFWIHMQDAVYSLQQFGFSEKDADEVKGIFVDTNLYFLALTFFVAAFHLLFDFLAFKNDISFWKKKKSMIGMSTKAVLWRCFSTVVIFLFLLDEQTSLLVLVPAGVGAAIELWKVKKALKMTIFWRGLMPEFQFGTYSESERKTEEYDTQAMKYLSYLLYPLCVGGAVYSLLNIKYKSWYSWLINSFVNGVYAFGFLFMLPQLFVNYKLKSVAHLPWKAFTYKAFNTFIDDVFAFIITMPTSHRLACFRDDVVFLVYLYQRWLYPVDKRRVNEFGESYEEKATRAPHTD

Row | Target | log2 fold change [1] | log2 fold change (crizotinib) | log2 fold change [2] | log2 fold change [3] | log2 fold change (duvelisib) | log2 fold change (gandotinib) | log2 fold change (tozasertib) | log2 fold change [4] | log2 fold change (doramapimod) | log2 fold change (ispinesib)
1 | CLTB (UniProt P09497) | -0.058 | 0.007 | -0.004 | -0.047 | -0.035 | 0.026 | -0.011 | -0.056 | -0.012 | 0.085
2 | CASC3 (UniProt O15234) | -0.228 | 0.537 (active) | -0.412 (active) | 0.243 | 0.065 | 0.484 (active) | -0.088 | -0.067 | -0.025 | -0.094
3 | CLPTM1L (UniProt Q96KA5) | 0.036 | -0.08 | 0.025 | -0.013 | 0.047 | -0.268 (active) | 0.012 | 0 | -0.012 | -0.326 (active)
4 | CLCN3 (UniProt P51790) | -0.05 | -0.191 | 0.012 | -0.003 | 0.046 | -0.062 | 0.04 | -0.006 | -0.03 | -0.549 (active)
5 | CAMSAP1 isoform 3 (UniProt Q5T5Y3) | 0.05 | -0.11 | 0.073 | 0.041 | -0.019 | -0.039 | -0.04 | 0.02 | 0.008 | -0.124
6 | CRKL (UniProt P46109) | 0.037 | -1.34 (active) | 0.008 | -0.045 | 0.075 | -0.027 | -0.357 | 0.012 | -0.024 | 0.046
7 | CNOT7 (UniProt Q9UIV1) | -0.052 | -0.097 | 0.043 | 0.219 | 0.069 | -0.003 | -0.007 | 0.022 | 0.07 | -0.072
8 | CCM2 isoform 2 (UniProt Q9BSQ5) | 0.088 | -0.022 | -0.016 | 0.003 | -0.02 | 0.026 | 0.132 | -0.067 | 0.013 | -0.043
9 | CDC37L1 (UniProt Q7L3B6) | 0.007 | 0.036 | 0.148 | -0.013 | -0.039 | -0.091 | -0.093 | 0.117 | -0.036 | 0.005
10 | CSTF2 (UniProt P33240) | 0.016 | 0.075 | 0.14 | -0.042 | 0.029 | 0.048 | 0.033 | -0.011 | 0.028 | 0.068
11 | CHMP4C (UniProt Q96CF2) | -0.044 | -0.007 | -0.256 | -0.003 | 0.067 | 0.073 | -0.024 | 0.03 | -0.046 | -0.079
12 | CDC42BPA isoform 6 (UniProt Q5VT25) | 0.03 | -0.477 (active) | -0.016 | -0.596 (active) | 0.145 | -0.148 | -0.048 | 0.002 | 0.071 | -0.049
13 | CLPX (UniProt O76031) | 0.061 | 0.291 (active) | 0.027 | 0.004 | 0.004 | 0.003 | -0.012 | -0.05 | -0.002 | 0.018
14 | CHAC2 (UniProt Q8WUX2) | 0.026 | 0.048 | 0.021 | -0.071 | 0.04 | -0.014 | 0.059 | 0.008 | -0.021 | 0.071
15 | CD55 isoform 7 (UniProt P08174) | -0.023 | 0.081 | -0.096 | -0.14 | -0.021 | 0.052 | 0.067 | -0.031 | 0.02 | 0.132
16 | CCNB1 (UniProt P14635) | -0.002 | -0.021 | -0.044 | -0.024 | 0.06 | -0.004 | -0.042 | -0.025 | -0.011 | 0.043
17 | COQ7 (UniProt Q99807) | 0.113 | -0.163 | 0.062 | 0.007 | 0.067 | -0.359 (active) | -0.05 | 0.019 | 0.009 | -0.181
18 | CDC42EP1 (UniProt Q00587) | -0.006 | -0.566 (active) | 0.019 | -0.041 | -0.061 | -0.524 (active) | -0.192 | 0.073 | 0.076 | -0.327
19 | CERT isoform 3 (UniProt Q9Y5P4) | 0.015 | 0.102 | 0.079 | -0.327 (active) | 0.067 | 0.209 | 0.068 | -0.047 | 0.192 | 0.109
20 | CHKA (UniProt P35790) | -0.022 | 0.075 | -0.034 | 0.046 | -0.002 | 0.009 | -0.013 | -0.012 | -0.011 | 0.048
21 | CLCN7 (UniProt P51798) | -0.037 | -0.814 (active) | 0.018 | -0.091 | -0.089 | -0.193 | -0.031 | 0.028 | -0.008 | -0.952 (active)
22 | COMMD1 (UniProt Q8N668) | -0.108 | -0.022 | -0.092 | – | – | 0.42 (active) | -0.049 | – | 0.009 | -0.112
23 | COX7C (UniProt P15954) | 0.025 | 0.147 | 0.028 | – | -0.04 | 0.043 | -0.015 | -0.114 | -0.072 | -0.096
24 | CPSF3 (UniProt Q9UKF6) | -0.004 | 0.01 | 0.013 | -0.006 | 0.011 | -0.052 | 0.117 | 0.031 | 0 | -0.003
25 | CPSF7 isoform 3 (UniProt Q8N684) | -0.016 | 0.013 | 0.026 | -0.05 | 0.017 | -0.004 | -0.012 | 0.018 | -0.014 | 0.09
26 | C1D (UniProt Q13901) | -0.073 | 0.06 | -0.107 | – | – | 0.01 | 0.005 | – | -0.089 | 0.007
27 | C6orf120 (UniProt Q7Z4R8) | 0.069 | -0.04 | – | – | -0.052 | – | -0.032 | 0.113 | 0.134 | -0.07
28 | CNOT4 isoform 6 (UniProt O95628) | 0.007 | 0.031 | 0.056 | -0.076 | 0.06 | -0.005 | -0.009 | 0.014 | -0.02 | 0.066
29 | CDCA2 (UniProt Q69YH5) | 0.161 | 0.025 | 0.041 | -0.021 | – | 0.098 | -0.159 | – | 0.088 | -0.04
30 | CDK17 isoform 2 (UniProt Q00537) | 0.087 | -0.082 | -0.035 | 0.076 | -0.006 | 0.057 | – | 0.126 | 0.028 | –
